Data on 37 molecules can be found in PubChem BioAssay (NCI).

Values joined by “and” are separate entries in the source; they are usually repeats but may differ in a detail not shown here. Equal entries are not always repeated. Compounds without any hit were thinned out: in the full panel of roughly 83,000, 20% have a hit.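 Negative percent growth values reflect cell death: -40 means 40% of the cells present at the start died, and -100 means all died.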 Values without a mark were called inactive. Active and inactive are the calls of the source. The calls were made as follows: active = growth percent below 10; inactive = the rest.

The test system of the test is MOLT-4 leukemia. Nature of the test: NCI-60 one-dose screen, 48 h (100 = growth as untreated, 0 = no growth, -100 = all killed). Particulars: 10 µM unless noted.
For `CCOC(=O)C1C(C=C(C)C)C1(C)C` (configuration not stated), the growth is 85.1%.
With `O=C/C=C/c1ccco1`, the growth is 98.9%.
For `Cn1cc(-c2csc(-c3cn(CCCCN4CCOCC4)c4ccc(F)cc34)n2)c2cccnc21` the value was 46.7%.
The result for `CC(=O)Nc1nc2c(s1)C1=CC[C@H]3[C@@H]4CC[C@H](OC(C)=O)[C@@]4(C)CC[C@@H]3[C@@]1(C)CC2` reads 82.9%; that for `C[C@]12CC[C@H](O)C[C@@H]1CC[C@@H]1[C@@H]2CC[C@]2(C)OC(=O)CC[C@@H]12`, 113%.
As to `C[C@]12CCc3sc(Nc4ccc(O)cc4)nc3C1=CC[C@@H]1[C@@H]2CC[C@]2(C)C(=O)CC[C@@H]12`, the growth was 11%.
For `O=C(O)C(Br)CBr` (configuration not stated) the value was 87.7%; for `Cc1cc[c-]cc1.Fc1c[c-]c(-c2ccccn2)c(F)c1.N#CCC[PH+](CCC#N)c1ccccc1.[Pt+2]`, 5.29% (active); for `O=P(O)(Nc1ccccc1)Nc1ccccc1`, 43.6%.
On to `Cc1cc(N(CCCl)CCCl)ccc1C=Nc1ccc(-c2csc(-c3ccccc3)n2)cc1`, for which the growth was 22.5%.
For `Oc1ccccc1C=NCCN=Cc1ccccc1O`, the growth is 106%.
With `COC12CC3(C)C(C4=CC(=O)OC4)CCC3(O)C3CCC4=CC(=O)CCC4(CO1)C32` (configuration not stated), the growth was 119%.
For `CC12CCC3C(CCC4CC(O)CCC43C)C1CCC2=O` (configuration not stated) the value was 83.1%; for `COc1cc(-c2ccc(N)c(OC)c2)ccc1N`, 173%; for `COc1ccn(C)c(=O)c1C#N`, 106%.
The result for `CCCCCCCCCCCCCCCC[N+](C)(C)Cc1ccccc1` reads -1.12% (active) and -55.3% (active).
The result for `Cc1nc2ccccc2c(=O)n1-c1ccccc1F` reads 96.9%.
As to `C[C@]12CC[C@H]3[C@@H](C[C@@H]4SC(Nc5ccccc5)=N[C@@]45C/C(=N/O)CC[C@]35C)[C@@H]1CCC2=O`, the growth was 20.2%.
With `N#CCN(CC#N)[N+](=O)[O-]`, the growth was 114%.
Regarding `O=C(O)c1ccccc1N(CCO)CCCl`, the growth was 98.3%.
The result for `O=[N+]([O-])c1cc(Cl)c(Cl)cc1Cl` reads 102% and 103%.
Regarding `CN1[C@@H](CC(=O)c2ccccc2)CCC[C@H]1CC(=O)c1ccccc1`, the growth is 111%.
In the case of `O=Cc1cn(Cc2ccccc2)c2ccccc12`, the growth is 99.8%.
Take `OCCN=Cc1c[nH]c2ccccc12`: the growth is 101%.
For `C=CC[PH+](c1ccccc1)c1ccccc1.C=CC[PH+](c1ccccc1)c1ccccc1.[Pt+2].[S-]c1nc2ccccc2[nH]1.[S-]c1nc2ccccc2[nH]1` the value was 0.306% (active); for `O=NN1CCCCC1`, 115%; for `COC(=O)C1=CCCN(C)C1`, 105% and 97.6%.
For the molecule `CC[C@H](C)[C@H](NC(=O)[C@H]1CCCCN1C)C(=O)N(C)[C@H](C[C@@H](OC(C)=O)c1cccc(C(=O)N[C@@H](Cc2ccccc2)C[C@H](C)C(=O)OC)n1)C(C)C`, the growth was 13.6%.
Consider `CC1(C)CN=C(NN=C(/C=C/c2ccc(C(F)(F)F)cc2)/C=C/c2ccc(C(F)(F)F)cc2)NC1`, for which the growth was -59.1% (active).
In the case of `Cc1ccc(P(=O)(O)O)cc1`, the growth is 116%.
For `Nc1ccc2c(c1)Cc1cc(N)ccc1-2` the value was 104%; for `N#CCCc1ccccc1`, 94.5%; for `CNC(=O)O/N=C(\SC)C(=O)N(C)C`, 86.5%.
Regarding `CCC1(CCSC#N)C(=O)NC(=O)NC1=O`, the growth is 85.1%.
Consider `Oc1ccccc1C=NCCN=Cc1ccccc1O.[Fe]`, for which the growth is 30.7%.
With `CCCCCCCCCCCCCCCC[N+](C)(C)C`, the growth is -52.4% (active).
`C[N+]1(C)CCCC1c1cccnc1` (configuration not stated): the growth is 102%.
